# From PubChem BioAssay AID1044 (The Scripps Research Institute Molecular Screening Center, 2008)
# Among all 16,000 compounds or so, about 240 (1.5%) were called active. Only a selection was taken, and actives are over-represented in it overall. Values without a mark were called inactive. Cut-off read from the data, not from the text of the source: active = activation above about 80%; inactive = the rest.
# Molecular target: Sphingosine 1-phosphate receptor 1 (Homo sapiens) (UniProt P21453)
# Assay: S1P1 (human) receptor agonism (AID 1044)
# Conditions: S1P1 agonist cell-based reporter assay; at 4.5 µM; active compounds read high
# Sphingosine 1-phosphate receptor 1 (Homo sapiens), sequence (P21453 whole entry, looked up): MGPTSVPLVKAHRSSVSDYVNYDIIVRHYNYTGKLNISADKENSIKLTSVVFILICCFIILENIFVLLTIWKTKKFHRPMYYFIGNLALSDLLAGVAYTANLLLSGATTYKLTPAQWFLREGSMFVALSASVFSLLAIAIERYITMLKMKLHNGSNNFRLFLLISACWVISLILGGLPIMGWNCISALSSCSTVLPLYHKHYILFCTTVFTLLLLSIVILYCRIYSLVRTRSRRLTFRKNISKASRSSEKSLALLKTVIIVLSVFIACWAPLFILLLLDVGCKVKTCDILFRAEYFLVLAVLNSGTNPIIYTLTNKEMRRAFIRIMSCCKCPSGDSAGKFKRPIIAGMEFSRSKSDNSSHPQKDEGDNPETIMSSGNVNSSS
row,SMILES,activation
1,O=[N+]([O-])c1ccc(-c2ccc(I)cc2)cc1,1.05%
2,COC(=O)C(C#N)c1ccc(C(F)(F)F)cc1[N+](=O)[O-] (stereo not drawn),14.5%
3,CC(=O)Nc1ccc(F)cc1F,-19.4%
4,N#Cc1sccc1Br,-1.57%
5,Cc1cc(C)n(/N=c2\sc(-c3ccccc3)cn2C2CC3C=CC2C3)c(=O)c1C#N (stereo not drawn),-8.12%
6,Cc1cc(Cl)ccc1NC(=S)NNC(=S)Nc1ccc(F)cc1,25.2%
7,CNC(=O)NNC(=O)Cn1nnc(N2CCCCC2)n1,-5.59%
8,NC(CC(=O)O)c1ccccc1 (stereo not drawn),6.64%
9,O=C(NCc1cccnc1)c1cnc2ccccc2n1,-2.22%
10,Cc1onc(-c2ccccc2)c1C(=O)Sc1ccc(C(F)(F)F)cn1,-5.64%
11,C/C(=N\NC(=S)Nc1cccc(F)c1)c1ccco1,-19.7%
12,CC(C)(C)OC(=O)n1ccc2cc(Br)ccc21,111% (active)
13,CO/N=C1\C(=O)N(C)c2ccccc21,-2.23%
14,CCOC(=O)NN(C(=O)OCC)c1c(C)c(C)c(C)c(C)c1C,6.8%
15,CC(C)S(=O)(=O)c1cscc1N/C=C(/C#N)C(=O)c1cccs1,21.3%
16,CC(=O)c1cc([N+](=O)[O-])c(NC2CCCCC2)s1,-14.1%
17,Cc1nc(-c2ccc(NC(=O)COCC(=O)O)cc2)cs1,-4.96%
18,Cc1nc2cc3c(cc2s1)OCO3,2.86%
19,COc1ccc(OC)c(CNC(=O)Cc2cccs2)c1,2.66%
20,C/C(=N\NC(N)=S)c1cc2cc(Cl)ccc2o1,7.17%
21,Cc1nnsc1-c1nnc(SCC(=O)c2ccc3c(c2)OCO3)n1C1CC1,0.92%
22,Cc1csc(/N=C/N(C)C)c1C#N,-3.89%
23,CN(NC(=O)c1ccc(Cl)s1)c1cnn(-c2cc(Cl)cc(Cl)c2)c(=O)c1Cl,7.36%
24,O=c1cc(-c2ccccc2)cc(-c2ccccc2)o1,-7.4%
25,c1ccc2sc(-c3csc(-c4ccc5c(c4)OCCO5)n3)nc2c1,7.46%
26,S=C(Nc1cccnc1)N1CCCN(Cc2ccc(Cl)cc2Cl)CC1,14.2%
27,N/C(=N\OS(=O)(=O)c1ccc(C(F)(F)F)cc1)C1CSCCS1 (stereo not drawn),6.24%

row,SMILES,activation
1,O=C(NCCO)NCCSc1ccc(F)cc1,-13.1%
2,NC(N)=N/C(N)=N/c1nnc(C(F)(F)F)s1,-5%
3,O=S(=O)(Oc1cccc(C(F)(F)F)c1)c1cc(S(=O)(=O)c2ccccc2)cs1,4.61%
4,COc1cccc(NC(=S)N(CCC#N)C2CCCCC2)c1,-17.6%
5,O=C(O)Cc1csc(NC(=O)CSc2nnnn2-c2ccc(O)cc2)n1,0.38%
6,CSC(=Nc1ccccc1C(F)(F)F)N1CCCC1,62.5%
7,CCO/N=C\c1nn(S(C)(=O)=O)cc1Br,-3.43%
8,COc1cccc2cc(C(=O)O)oc12,-0.93%
9,CCc1cccc(C)c1N(C(C)=O)C1=NCCC(=O)S1,-5.03%
10,NNC(=O)c1cc2ccccc2s1,8.06%
11,COc1cccc(NC(=S)NNC(=S)NC2CC3CCC2C3)c1 (stereo not drawn),97.7% (active)
12,O=[N+]([O-])c1cc(C(F)(F)F)ccc1OCCO,8.3%
13,CN(C)/C=C/C(=O)c1cc(C(C)(C)C)cc(C(C)(C)C)c1O,19.8%
14,COC(=O)c1cc(OC)c(OC)cc1NC(=O)c1ccccc1C(=O)O,14.4%
15,N#Cc1cncc(Br)c1,-9.98%
16,O=C(CSc1nnc(-c2ccncc2)n1Cc1ccccc1)Nc1nnc(-c2ccco2)s1,4.05%
17,Cc1ccc(S(=O)(=O)NC(=O)NCCSCc2ccco2)cc1,-7.47%
18,COC(=O)c1sccc1Oc1ccc(Cl)cc1[N+](=O)[O-],13.2%
19,COc1ccc(NC(=S)Nc2ccc(OC)cc2)cc1,2.11%
20,CCOC(=O)c1c(C)csc1NC(=O)CC(=O)C(F)(F)F,12.6%
21,Cc1ccc(NC(C(=O)O)c2ccccc2)cc1 (stereo not drawn),81.5% (active)
22,CC(=O)Nc1ccc(S(=O)(=O)NNc2c(Cl)cncc2Cl)cc1Cl,80.4% (active)
23,Cc1c(C(=O)Nc2ccccc2)sc2cc(C(C)(C)C)sc12,23.4%
24,O=C1OC2(CCCCC2)OC1c1ccccc1 (stereo not drawn),-9.78%
25,N/C(=N\O)c1ccc2nonc2c1,23.9%
26,O=C(Nc1cc2ccccc2s1)N1CCN(Cc2c(F)cccc2Cl)CC1,8.18%
